Drawing on PubChem BioAssay, this text covers z-score for seven compounds.

This assay in a line: HepG2 cell viability effects, profiling panel, calcein-AM fluorescence, 48 h, basal (AID 1164). Note: test concentration not given here. As to conditions: higher = more signal.
Take `CC(C)N1C(=O)c2ccccc2[C@](C)(C(=O)NCCN2CCOCC2)[C@@H]1c1ccc(CO)cc1`: the z-score is 0.458.
Consider `CCCC=C(CCC)[C@@H](NC(=O)c1cccs1)c1ccc(C(F)(F)F)cc1`, for which the z-score was -0.809.
With `C[N+](C)(C)CCCCNC(=O)[C@@H]1C[C@@H]2C(=O)N[C@@H](Cc3ccccc3)C(=O)N2[C@@H]1c1cccc(OCCO)c1`, the z-score was 0.215.
For `Cc1ccc(S[C@]2(C(=O)NC3CC3)CC(=O)N(Cc3ccccc3)[C@@H]2c2ccc(CO)cc2I)cc1`, the z-score was 0.935.
For the compound `CCOC(=O)C1=C[C@@H](C(C)(C)C)N(S(=O)(=O)c2ccc(C)cc2)[C@H]1c1ccc(F)cc1`, the z-score was -1.71.
With `COc1ccc(C(O)C2C=CC3C(=O)N(Cc4ccccc4)C(=O)C3N2n2cnnc2)cc1OCc1ccccc1` (configuration not stated), the z-score was -0.345.
As for `CC1CC/C=C\[C@H]2OC34C=CCN(C(C)(C)C)C(=O)[C@H]3N(CCO)C(=O)[C@@H]4C2C(=O)O1` (some centres not stated), the figure is -0.593.
